Screening data: PubChem, National Center for Advancing Translational Sciences (NCATS)
Compounds with a hit are over-represented: about 19% of the library has one in this group of screens.
Lassa entry inh: blocks Lassa virus binding to or entry into cells | 300,000 compounds, 1.2% hits | Lassa virus pseudotype entry inhibition, cell reporter | Potency, µM (highest dose often 37.9 µM), for inactives: at the highest dose activity change, negative = inhibition, most hits filed as inhibitors; calls by dose curve; tested in HEK293 cells; also: potency is read from the fitted curve at half-maximal effect; % is scaled to controls: 0 for no effect and ±100 for the full control effect; nearly all actives have a fitted effect of over 50% in size
Pf growth 48h: P. falciparum growth inhibition at 48 hours (one generation); P. falciparum luciferase growth in erythrocytes, 48 h; Potency, µM (titrated, usually from 28.7 µM), without a hit: at the highest dose activity change, negative = inhibition, actives largely listed as inhibitors; 310,000 compounds, 5.9% hits; also: potency is read from the fitted curve at half-maximal effect; % is scaled to controls: 0 for no effect and ±100 for the full control effect
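Read-out is firefly luciferase luminescence from an integrated reporter in P. falciparum, so falling signal marks reduced parasite growth. Infected erythrocytes were at 2% hematocrit and 0.1% parasitemia (final) in Albumax-supplemented RPMI 1640.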
Pf growth 96h: P. falciparum growth inhibition at 96 hours. P. falciparum luciferase reporter growth, 96 h. Potency, µM (top dose mostly 28.7 µM), inactives show at the highest dose activity change, negative = inhibition, actives largely listed as inhibitors. AID 504834. 320,000 compounds, 6.9% hits; also: potency is read from the fitted curve at half-maximal effect; % is scaled to controls: 0 for no effect and ±100 for the full control effect
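96 h incubation, 37 C, 5% CO2, of luciferase-reporter P. falciparum-infected RBCs (2% hematocrit, 0.05% parasitemia final) with test compounds; endpoint luminescence.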
Cycloheximide cs: affects cycloheximide protein synthesis inhibition readout, counter-screen; 300,000 compounds, 12% hits; cell reporter, cycloheximide protein synthesis inhibition counterscreen; max response, %; in the data active = max response mostly above about 13%, no sharp cut-off; inactive = mostly below about 14%; also: read at 38.3 µM for the half of the compounds with a filed dose; 0% is about no effect
Marburg entry inh: inhibitors of Marburg virus binding or cell entry. 300,000 compounds, 1.8% hits. Marburg virus pseudotyped entry inhibition, cell reporter. AID 540276. Potency, µM (titrated, usually from 37.8 µM), for the others: at the top dose activity change, negative = inhibition, usual class: inhibitors; calls by dose curve; tested in HEK293 cells; also: potency is read from the fitted curve at half-maximal effect; % is scaled to controls: 0 for no effect and ±100 for the full control effect
Shiga toxin inh: blocks Shiga toxin action in Vero cells. Vero cells, Shiga toxin protein synthesis inhibition reporter. inhibition, % at 38.7 µM. 290,000 compounds, 9.2% hits. AID 2315; in the data active = inhibition mostly above about 28%, no sharp cut-off; inactive = mostly below about 43%; also: 0% is about no effect
* hit, by the source's call; ? = inconclusive; nt = no result shown; ! = a repeat was not active; [ ] = another dose, or the depositor's remark. Unless noted, calls follow the shape of the dose curve; as a rule, active = well fitted inhibition curve with a large enough effect; inconclusive = small, poorly fitted or top-dose-only effect, or another doubt; inactive = no such curve, though single readings can be large or run the other way.

SMILES	Lassa entry inh	Pf growth 48h	Pf growth 96h	Cycloheximide cs	Marburg entry inh	Shiga toxin inh
COc1ccc(-c2cc(C(F)(F)F)c(C#N)c(SCC(=O)Nc3ccc(C)cc3)n2)cc1	5%	47%	nt	23	19%	-4
O=C(Nc1ccc(Br)cc1)c1ccco1	3%	113%	nt	30*	?	16
CN(CCNC(=O)C1CCN(c2ncnc3c2nc2n3CCCCC2)CC1)Cc1ccccc1	?	?	?	2	?	-5
CN(c1ccc(C(=O)N2CCOCC2)cc1)S(=O)(=O)c1ccc(Cl)cc1	15%	-20%	15%	10*	-3%	34*
O=C(CSc1ncccn1)N1CCc2ccccc2C1	nt	0%	4%	14*	nt	28
Cc1ccc(S(=O)(=O)N2CCC(=O)N(C(COCc3ccccc3)Cc3ccccc3)CC2)cc1 (centres undefined)	-5%	10µM*	10µM*	1	28%	-8
NC(=O)CSc1nnc(-c2ccc([N+](=O)[O-])cc2)o1	7%	-5%	-4%	19*	5%[46.1 µM]	40
CCOC(=O)c1c(C)[nH]c(C(=O)C(C)Cl)c1C (centres undefined)	-11%	14%	2%	10	?	46
CC(C)OCCCNC1=C(Cl)C(=O)c2ccccc2C1=O	3%	2.9µM*	4.1µM*	49*	?	66*
Nc1nonc1-n1nnc(C(=O)N/N=C/c2ccccc2F)c1-c1cccs1	nt	23%	14%	-7	nt	2
CC(=O)c1c(C(C)=O)c(C)n(-c2ccc(N)cc2)c1C	2%	15%	?	-7	20%	-13
CCCCN1C(=O)/C(=C/C=C2/CC(C)(C)CN2C)SC1=S	-1%	12%	?	30*	?	32
O=C(c1ccccc1)n1nc(-c2ccccc2)nc1NCc1ccco1	nt	nt	?	11	nt	14
CCOC(=O)C1CCCCN1S(=O)(=O)c1csc(C(N)=O)c1 (centres undefined)	10%[46.1 µM]	nt	nt	nt	nt	nt
CS(=O)(=O)Nc1cccc(C2=NN(S(C)(=O)=O)C(c3ccccc3)C2)c1 (centres undefined)	0%[46.1 µM]	11%	52%	9	-1%[46.1 µM]	27
COCCNc1c(-c2cc3ccc(C)c(C)c3[nH]c2=O)nc2ccccn12	5µM*	65%	-15%	42*	?	63*
CCN(CCCNC(=O)C1CCN(S(=O)(=O)N2CCC3(CC2)OCCO3)CC1)c1ccccc1	10%	?	0%	-3	12%	-6
Cc1ccc(N2CCN(C(=O)C3CCCN(c4ncnc5c4nc4n5CCCCC4)C3)CC2)c(C)c1 (centres undefined)	nt	?	15µM*	1	nt	-1
Cc1ccc(NC(=O)COc2coc(CN3CCc4ccccc43)cc2=O)c(C)c1	-29%	?	-18%	nt	-15%	nt
CC(=O)Nc1ccc(OC(=O)c2ccco2)cc1	5%	22%	?	3	-6%	10
c1ccc(Cn2nnc3c(N4CCC5(CC4)OCCO5)ncnc32)cc1	25%	-9%	12µM*	7	19%	41
O=C(N/N=C/c1c(F)c(F)c(F)c(F)c1F)c1cc(-c2ccccc2)nc2ccccc12	nt	nt	5%	-2	nt	0
O=C(Nc1cccnc1)Nc1cccc([N+](=O)[O-])c1	5%	0%	0%	-1	6%	22
C=C(C)CSC1=C(C#N)C(c2ccccc2Cl)CC(=O)N1 (centres undefined)	-9%	?	?	0	3%	-9
COc1cc2c(cc1NC(=O)COC(=O)CNS(=O)(=O)c1ccc(C)cc1)oc1ccccc12	15%	35%	0%	24*	14%	83
O=C(Nc1ccc(F)cc1)OCCN1CCN(Cc2ccccc2)CCC1=O	?	-3%	-4%	11*!	-9%	22
COc1ccc(C(=O)NC2c3ccccc3-c3ccccc32)cc1	nt	14%	?	-3	nt	-12
Cc1ccc(OCc2cc(C(=O)N3CCC(Oc4cccnc4)CC3)no2)cc1C	nt	5%	?	20	nt	25
CN(CC(=O)Nc1cccc(C#N)c1)S(=O)(=O)c1cc2c(cc1Cl)NC(=O)CO2	1%[46.1 µM]	nt	nt	nt	nt	nt
CC(OC(=O)c1cccc([N+](=O)[O-])c1)C(=O)NCc1ccc2c(c1)OCO2 (centres undefined)	nt	-8%	-4%	1	nt	-7
